Results from PubChem BioAssay (Tox21).
Several values for one entry are separate records, joined by “and”; a condition that tells them apart may be missing. Equal entries are not always repeated. Inconclusive results are not listed. More than one record can exist for a structure, and the calls need not agree. Activity calls are given as the source filed them. Unless noted, the call rests on the fitted dose curve; in most records, active means well fitted curve in the direction sought with a large enough effect in the repeat runs; inconclusive means weak or mixed curves; inactive means no such curve, though single readings can be large; an effect the other way counts as inactive or inconclusive.

Legend:
[1] = qHTS assay to identify aromatase inhibitors - cell viability counter screen (AID 743084);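 further: cells stimulated with testosterone during compound exposure; nearly all actives have a fitted effect of over 55% in size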; further: potency means the concentration at half of the fitted maximal effect
[2] = target: Aryl hydrocarbon receptor (Homo sapiens) (UniProt P35869); assay: qHTS assay to identify small molecule that activate the aryl hydrocarbon receptor (AhR) signaling pathway (AID 743085);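 further: HG2L7.5c1 human HepG2 liver cells with stably integrated DRE-driven firefly reporter; series mostly up to about 70 µM; nearly all actives have a fitted effect of over 15% in size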
In short: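 Measured in HG2L7.5c1 cells: CellTiter-Fluor signal (30 min incubation, 37C) for viability, then luciferase luminescence (30 min, room temperature). Compound contact time was 24 h at 37C, following a 5 h pre-incubation.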

[3] = qHTS assay to identify small molecule that activate the aryl hydrocarbon receptor (AhR) signaling pathway - cell viability counter screen (AID 743086);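 further: HepG2 liver cells carrying the AhR DRE luciferase reporter; series mostly up to about 70 µM; nearly all actives have a fitted effect of over 45% in size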
In short: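 HepG2-AhR-luc (HG2L7.5c1) cells, 4000/well, treated 24 h at 37 C with compound; viability measured as CellTiter-Fluor fluorescence after 30 min in the same wells as the luciferase read.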

[4] = target: Peroxisome proliferator-activated receptor gamma (Homo sapiens) (UniProt P37231); assay: qHTS assay to identify small molecule agonists of the peroxisome proliferator-activated receptor gamma (PPARg) signaling pathway (AID 743094; active means well fitted activation curve with a large enough effect in the signal ratio in the repeat runs, not every such curve was filed as active; the % refers to the signal ratio)
In short: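 Cells from the PPARg UAS-bla HEK293H line are plated and incubated 5 h at 37C. Compounds in DMSO are pinned in and left 17 h at 37C. LiveBLAzer B/G substrate is then added for 1 h at room temperature before fluorescence is measured.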

[5] = qHTS assay to identify small molecule antagonists of the peroxisome proliferator-activated receptor gamma (PPARg) signaling pathway - cell viability counter screen (AID 743194); details: Potency: co-treated with 50 nM rosiglitazone; further: nearly all actives have a fitted effect of over 55% in size; further: potency means the concentration at half of the fitted maximal effect
In short: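 Cytotoxicity counter screen in PPARg-bla HEK293H cells, same wells as reporter assay. Compounds plus 50 nM rosiglitazone (final) for 17 h at 37 C, then viability read by CellTiter-Glo luminescence.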

[6] = qHTS assay for small molecule agonists of the antioxidant response element (ARE) signaling pathway (AID 743202; active means well fitted activation curve with a large enough effect in the signal ratio in the repeat runs, not every such curve was filed as active; the % refers to the signal ratio; further: potency means the concentration at half of the fitted maximal effect)
In short: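 HepG2 ARE-bla cells; 16 h treatment at 37 C; FRET-based beta-lactamase fluorescence read after 2 h substrate incubation at room temperature.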

[7] = qHTS assay for small molecule agonists of the antioxidant response element (ARE) signaling pathway - cell viability counter screen (AID 743203; calls by dose curve; further: nearly all actives have a fitted effect of over 55% in size; further: potency means the concentration at half of the fitted maximal effect)
In short: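 Cytotoxicity was tested in parallel with the ARE reporter screen. ARE-bla HepG2 cells were exposed to compounds for 16 hrs, and viability was taken from CellTiter-Glo luminescence.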

[8] = qHTS assay for small molecule activators of the heat shock response signaling pathway - cell viability counter screen (AID 743209); further: nearly all actives have a fitted effect of over 50% in size; further: potency means the concentration at half of the fitted maximal effect
In short: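 Cytotoxicity counter screen run in parallel with the HSE beta-lactamase reporter, using the same wells. HeLa HSE-bla cells received compound for 5 h at 37 C; ATP-based CellTiter-Glo luminescence was measured after 30 min at room temperature.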

[9] = qHTS assay for small molecule activators of the heat shock response signaling pathway (AID 743210; active means well fitted activation curve with a large enough effect in the signal ratio in the repeat runs, with a control signal flat, not every such curve was filed as active; the % refers to the signal ratio;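 further: HeLa cells with beta-lactamase reporter driven by heat shock elements; series mostly up to about 63 µM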)
In short: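 Following overnight attachment, HSE-bla HeLa cells received test compounds for 5 h at 37 C; beta-lactamase activity was then detected via FRET substrate fluorescence.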

[10] = target: Peroxisome proliferator-activated receptor gamma (Homo sapiens) (UniProt P37231); assay: qHTS assay to identify small molecule antagonists of the peroxisome proliferator-activated receptor gamma (PPARg) signaling pathway (AID 743191; calls by dose curve; further: series mostly up to about 63 µM; nearly all actives have a fitted effect of over 30% in size)
In short: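 GeneBLAzer PPARg UAS-bla HEK293H cells, 5 h post-plating, exposed to compounds 17 h at 37C. LiveBLAzer B/G FRET substrate added for 1 h at room temperature; beta-lactamase reporter read by fluorescence intensity.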
On the % scale 0 is the no-effect control and ±100 the full control effect.

Chain of Peroxisome proliferator-activated receptor gamma (Homo sapiens) (P37231 whole entry, looked up): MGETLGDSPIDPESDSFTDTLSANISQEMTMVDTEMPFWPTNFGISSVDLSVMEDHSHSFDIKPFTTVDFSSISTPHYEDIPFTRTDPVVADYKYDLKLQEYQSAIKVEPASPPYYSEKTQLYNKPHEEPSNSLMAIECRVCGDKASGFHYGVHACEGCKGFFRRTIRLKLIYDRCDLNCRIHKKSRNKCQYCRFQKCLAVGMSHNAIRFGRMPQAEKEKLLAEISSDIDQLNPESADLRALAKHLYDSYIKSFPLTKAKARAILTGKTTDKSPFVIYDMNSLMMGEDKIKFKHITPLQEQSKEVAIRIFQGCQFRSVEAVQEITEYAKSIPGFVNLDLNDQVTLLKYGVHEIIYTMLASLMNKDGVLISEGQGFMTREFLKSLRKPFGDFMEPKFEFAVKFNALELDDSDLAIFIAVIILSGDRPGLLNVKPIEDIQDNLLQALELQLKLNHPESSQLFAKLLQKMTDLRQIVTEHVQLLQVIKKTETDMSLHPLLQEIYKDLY
Chain of Aryl hydrocarbon receptor (Homo sapiens) (P35869 whole entry, looked up): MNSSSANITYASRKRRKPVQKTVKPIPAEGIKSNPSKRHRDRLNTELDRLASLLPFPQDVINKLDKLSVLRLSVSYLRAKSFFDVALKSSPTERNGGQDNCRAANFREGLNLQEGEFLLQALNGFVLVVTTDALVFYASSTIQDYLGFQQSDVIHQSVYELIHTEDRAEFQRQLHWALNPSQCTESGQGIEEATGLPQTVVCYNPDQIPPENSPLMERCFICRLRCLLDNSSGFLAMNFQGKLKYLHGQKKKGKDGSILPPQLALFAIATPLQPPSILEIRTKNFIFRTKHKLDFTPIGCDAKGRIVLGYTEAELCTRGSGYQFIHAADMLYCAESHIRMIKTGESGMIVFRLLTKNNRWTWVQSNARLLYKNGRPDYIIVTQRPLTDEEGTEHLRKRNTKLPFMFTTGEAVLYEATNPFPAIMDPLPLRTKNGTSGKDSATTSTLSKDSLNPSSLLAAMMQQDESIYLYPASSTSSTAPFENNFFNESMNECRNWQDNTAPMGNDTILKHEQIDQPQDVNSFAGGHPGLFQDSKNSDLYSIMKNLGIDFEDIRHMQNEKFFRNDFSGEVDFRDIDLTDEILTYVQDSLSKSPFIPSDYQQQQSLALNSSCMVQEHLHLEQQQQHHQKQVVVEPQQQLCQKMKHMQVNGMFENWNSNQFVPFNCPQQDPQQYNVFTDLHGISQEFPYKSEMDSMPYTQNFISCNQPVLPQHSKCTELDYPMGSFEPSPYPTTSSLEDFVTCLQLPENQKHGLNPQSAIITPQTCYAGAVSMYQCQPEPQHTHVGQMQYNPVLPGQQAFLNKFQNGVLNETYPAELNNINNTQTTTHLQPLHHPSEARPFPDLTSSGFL

CCC(C)(C)c1ccc(O)c(C(C)(C)CC)c1
active: Potency [1] 42.8 µM and 27.3 µM | Potency [5] 24.3 µM and 21.9 µM | Potency [7] 61.1 µM | Potency [8] 17.2 µM and 17.4 µM
inactive: Potency [2] | Potency [3] | Potency [4] | Potency [6]

C=CC(=O)NC(C)(C)CC(C)=O
inactive: Potency [1] | Potency [2] | Potency [3] | Potency [4] | Potency [5] | Potency [6] | Potency [7] | Potency [8] | Potency [9]

C=C(C)C(=O)OCCCCOC(=O)C(=C)C
inactive: Potency [1] | Potency [2] | Potency [3] | Potency [4] | Potency [5] | Potency [6] | Potency [7] | Potency [8] | Potency [9]

CCOP(=S)(OCC)SCSc1cc(Cl)ccc1Cl
inactive: Potency [1] | Potency [2] | Potency [3] | Potency [4] | Potency [5] | Potency [6] | Potency [7] | Potency [8] | Potency [9]

Clc1ccccc1
inactive: Potency [1] | Potency [2] | Potency [3] | Potency [4] | Potency [5] | Potency [6] | Potency [7] | Potency [8] | Potency [9]

NNCCO
inactive: Potency [1] | Potency [2] | Potency [3] | Potency [4] | Potency [5] | Potency [6] | Potency [7] | Potency [8] | Potency [9]

C=CCSSCC=C
inactive: Potency [1] | Potency [2] | Potency [3] | Potency [4] | Potency [10] | Potency [6] | Potency [7] | Potency [8] | Potency [9]

O=C(Cl)OCCOCCOC(=O)Cl
inactive: Potency [1] | Potency [2] | Potency [3] | Potency [4] | Potency [5] | Potency [7] | Potency [8]

CCCCCCCCn1sccc1=O
active: Potency [1] 12.2 µM and 40.4 µM | Potency [5] 34.7 µM and 28.9 µM | Potency [7] 21.7 µM and 25.5 µM
inactive: Potency [2] | Potency [3] | Potency [4] | Potency [8]

C[C@H](N)[C@H](O)c1ccc(O)c(O)c1
inactive: Potency [1] | Potency [2] | Potency [3] | Potency [4] | Potency [5] | Potency [7] | Potency [8] | Potency [9]

CC(C)CCCCCCCOC(=O)c1ccccc1C(=O)OCCCCCCCC(C)C
inactive: Potency [1] | Potency [2] | Potency [3] | Potency [4] | Potency [10] | Potency [7] | Potency [8] | Potency [9]

CC1(C)CC(=O)CC(C)(C)N1[O]
inactive: Potency [1] | Potency [2] | Potency [3] | Potency [4] | Potency [5] | Potency [6] | Potency [7] | Potency [8] | Potency [9]

CC(C)(C#N)C(C)(C)C#N
inactive: Potency [1] | Potency [2] | Potency [3] | Potency [4] | Potency [5] | Potency [6] | Potency [7] | Potency [8] | Potency [9]

c1ccc2c(c1)sc1ccccc12
inactive: Potency [1] | Potency [2] | Potency [3] | Potency [4] | Potency [10] | Potency [7] | Potency [8] | Potency [9]

CCCCCCCCCCCCN=C(N)N
inactive: activity change, negative = cytotoxicity [1] -14.3% [at 3.79 µM] | activation [2] -0.0242% [at 3.79 µM] | viability change, negative = cytotoxic [3] -4.27% [at 3.79 µM] | activation [4] 0.522% [at 3.17 µM] | ratio activity, negative = inhibition [10] -16.9% [at 2.7 µM] | viability change, negative = cytotoxic [7] -8.9% [at 3.74 µM] | activity change, negative = cytotoxicity [8] -18.4% [at 2.7 µM]

CC(C)OC(=O)Cc1ccccc1
inactive: Potency [1] | Potency [2] | Potency [3] | Potency [4] | Potency [5] | Potency [6] | Potency [7] | Potency [8] | Potency [9]

C=CC(=O)OCC
inactive: Potency [1] | Potency [2] | Potency [3] | Potency [4] | Potency [5] | Potency [6] | Potency [7] | Potency [8] | Potency [9]

OC[P+](CO)(CO)CO
active: Potency [6] 12.3 µM and 8.63 µM
61.8 µM (active) and inactive: Potency [1]
inactive: Potency [2] | Potency [3] | Potency [4] | Potency [5] | Potency [7] | Potency [8] | Potency [9]

CC(O)CN1CCN(CC(=O)[O-])CCN(CC(=O)[O-])CCN(CC(=O)[O-])CC1.[Gd+3] (stereo not drawn)
inactive: Potency [1] | Potency [2] | Potency [3] | Potency [4] | Potency [5] | Potency [6] | Potency [7] | Potency [8] | Potency [9]

O=[N+]([O-])c1cc(Cl)c(Cl)cc1Cl
inactive: Potency [1] | Potency [2] | Potency [3] | Potency [4] | Potency [5] | Potency [7] | Potency [8] | Potency [9]

OCCSSCCO
inactive: Potency [1] | Potency [2] | Potency [3] | Potency [4] | Potency [5] | Potency [7] | Potency [8] | Potency [9]

O=C(O)COc1cc(Cl)c(Cl)cc1Cl
inactive: Potency [1] | Potency [2] | Potency [3] | Potency [4] | Potency [5] | Potency [7] | Potency [8] | Potency [9]

CC(Oc1cccc(Cl)c1)C(=O)O (stereo not drawn)
inactive: Potency [1] | Potency [2] | Potency [4] | Potency [10] | Potency [5] | Potency [6] | Potency [7] | Potency [8] | Potency [9]

O=C1CC[C@@]2(O)[C@H]3Cc4ccc(O)c5c4[C@@]2(CCN3CC2CC2)[C@H]1O5
inactive: Potency [1] | Potency [2] | Potency [3] | Potency [5] | Potency [7] | Potency [8] | Potency [9]

CC(=O)NNc1ccccc1
inactive: Potency [1] | Potency [2] | Potency [3] | Potency [5] | Potency [6] | Potency [7] | Potency [8]
